Assay outcomes deposited in PubChem BioAssay by National Center for Advancing Translational Sciences (NCATS).
Epigenetic derep: Quantitative High-Throughput Screen for Regulators of Epigenetic Control; murine LDR cells, GFP reporter derepression, 30 h; Potency, µM (series often up to 53.9 µM), hits mostly activators; actives 0.2% (n = 280,000); also: nearly all actives have a fitted effect of over 60% in size
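Reporter derepression read as number of fluorescent GFP-positive objects, 20-120 um in size, counted by laser-scanning cytometer. Mouse LDR line with an epigenetically silenced CMV-GFP locus; compound incubation 30 h, 37 C.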
RORg inh: qHTS for inhibitors of ROR gamma transcriptional activity; Potency, µM (doses to about 53.6 µM), most hits filed as inhibitors; Nuclear receptor ROR-gamma (Mus musculus), P51450; Drosophila S2 Gal4-RORgamma UAS-luciferase reporter, 20 h; AID 2551, 2010; actives 5.4% (n = 310,000); also: nearly all actives have a fitted effect of over 60% in size
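Stably transfected Drosophila Schneider cells are the test system, with ROR gamma fused to Gal4 and luciferase under UAS control; luminescence is read after 20 hr of 700 uM copper sulfate induction at ambient temperature.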
Gal4-VP16 FLuc: VP16 counterscreen qHTS for inhibitors of ROR gamma transcriptional activity | AID 2546, 2010 | Potency, µM (doses to about 53.6 µM), hits mostly inhibitors | actives 3.5% (n = 310,000) | Drosophila S2 Gal4-VP16 UAS-luciferase, luminescence, 20 h;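 also: Gal4-VP16 expression switched on by copper sulfate through the metallothionein promoter; nearly all actives have a fitted effect of over 50% in size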
ClpP mod: qHTS Assay for Activators of ClpP. ATP-dependent Clp protease proteolytic subunit (Bacillus subtilis (strain 168)), P80244. purified B. subtilis ClpP, FRET peptide cleavage, 20 min. Potency, µM (top dose mostly 57.5 µM). actives 1.9% (n = 340,000). AID 651965, 2013; active = well fitted falling curve with a large enough effect; inconclusive = small, poorly fitted or top-dose-only effect; inactive = no such curve, though single readings can be large or run the other way; also: the source files actives as falling curves though it sought activators and does not explain the sign; nearly all actives have a fitted effect of over 65% in size
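Buffer: 100 mM Tris/HCl pH8, 100 mM KCl, 0.05% low protease BSA, 2.5% glycerol, 0.01% Tween-20. ClpP 10 microg/mL final; 20 min RT; delta FRET normalized to ADEP and DMSO controls.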
Sfp inh: qHTS Assay for Inhibitors of Bacillus subtilis Sfp phosphopantetheinyl transferase (PPTase). Biochemical Sfp PPTase activity, qHTS. Potency, µM, hits mostly inhibitors. actives 3.5% (n = 310,000). AID 1490, 2009;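 also: the enzyme is Sfp with the accession as filed and its product quenches rhodamine fluorescence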
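Reaction rates are the 30-min fluorescence difference (ex 525, em 598 nm) in wells containing 15 nM Sfp, 5 uM rhodamine-CoA and 12.5 uM BHQ-2-YbbR at pH 7.6 with 10 mM MgCl2.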
PINK1 modulator: A Quantitative High throughput Screen to Identify Chemical Modulators of PINK1 Expression; PINK1 immunofluorescence, high-content cytometry, 24 h; Potency, µM (highest dose often 76.6 µM), usual class: activators; actives 0.2% (n = 410,000); AID 624263, 2012; active = well fitted activation curve with a large enough effect; inconclusive = small, poorly fitted or top-dose-only effect; cell line not stated here; also: nearly all actives have a fitted effect of over 65% in size
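Stable cell line, 250 cells/well, 12 h attachment; compounds pinned at 5 concentrations, 24 h; CCCP control. Fixed with nuclear dye, primary antibodies 12 h at 10 degrees C, secondary plus cell stain; laser-scanning cytometer read.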
Hits are given with their value; n = inactive; u = inconclusive; x = no result shown; ! = a repeat was not active; [ ] = dose if it differs, or a comment. A selection: hits, their analogues and other compounds. The true share with any hit is near 8.1%. Unless noted, calls follow the shape of the dose curve; as a rule, active = well fitted curve in the direction sought with a large enough effect; inconclusive = small, poorly fitted or top-dose-only effect, or another doubt; inactive = no such curve, though single readings can be large; an effect the other way counts as inactive or inconclusive.

SMILES	Epigenetic derep	RORg inh	Gal4-VP16 FLuc	ClpP mod	Sfp inh	PINK1 modulator
CCC1(c2ccccc2)C(=O)NC(=O)N(C(=O)c2ccccc2)C1=O (stereo unspecified)	x	n	n	x	n	x
COc1cc2c(c3oc4cccc(O)c4c(=O)c13)C1C=CO[C@@H]1O2 (stereo partly specified)	x	13µM	10µM	x	n	x
C=CC(=O)OCC(CC)CCCC (stereo unspecified)	x	n	n	x	x	x
Clc1ccc(C(c2ccccc2Cl)C(Cl)(Cl)Cl)cc1 (stereo unspecified)	x	n	n	x	x	x
Cc1c(N=Nc2c(O)[nH]c(=S)[nH]c2=O)c(=O)n(-c2ccccc2)n1C	n	n	n	n	44.7µM	n
COc1ccc(C2=C(C(C)=O)Sc3nnc(-c4ccc(Cl)cc4)n3N2C(C)=O)cc1OC	n	x	x	u	x	n
CCCCn1c(NC(=O)c2ccco2)c(C(=O)OCC)c2nc3ccccc3nc21	u	u	n	u	50µM	x
N[C@@H](Cn1oc(=O)[nH]c1=O)C(=O)O	u	n	n	n	45µM	n
CC(C)C1(C)N=C(c2ncccc2C(=O)O)NC1=O (stereo unspecified)	n	n	n	n	n	x
COCCOC(=O)c1c(C)n(C)c2ccc(OC(=O)N(C)C)cc12	n	n	n	n	n	5.6µM
CCC(Cl)[N+](=O)[O-] (stereo unspecified)	x	n	n	x	x	x
Cn1cccc1-c1cccnc1	n	x	x	x	n	x
O=C(O)c1cccc2c1NC(C(=O)O)C1CC(Sc3ccccc3[N+](=O)[O-])C(Cl)C21 (stereo unspecified)	n	u	n	n	25µM	n
C=CCn1c(O)c(N=Nc2c(C)n(C)n(-c3ccccc3)c2=O)c(=O)[nH]c1=S	n	n	n	n	20µM	n
COc1ccc2c(c1)[nH]c1c(C)nccc12	u	8.91µM!	u	u	n	n
O=C1C=Cc2ccccc2C1=O	u	n	n	x	2.8µM	x
Cc1cc(/C=C2\C(=O)NC(=O)N(c3ccc(Br)cc3)C2=O)c(C)n1-c1cc(C(=O)O)cc(C(=O)O)c1	x	n	n	n	n	n
O=c1[nH]c(O)c(/C=C2\C=Nc3ccc(OCc4ccccc4)cc32)c(=O)[nH]1	x	n	n	x	n	32µM
ClCBr	x	n	n	x	x	x
C(=C/c1ccccc1)/CN1CCN(CCOC(c2ccccc2)c2ccccc2)CC1	n	u	u	x	u	x
Cc1ccc(S(=O)(=O)N2CCCCC2)cc1NC(=O)CN1CC=C(c2ccccc2)CC1	n	n	n	n	n	n
CCCN1CC[C@@H]2c3cc(O)ccc3CC[C@@H]21	n	n	n	n	n	n
CC1CC(Cl)CCC1C(=O)OC(C)(C)C (stereo unspecified)	n	n	n	x	n	n
Cl/C=C/CCl	x	n	n	x	x	x
CC(C)=CCCC1(C)C=Cc2c(O)c3c(c(CC=C(C)C)c2O1)OC12C(=CC4CC1C(C)(C)OC2(C/C=C(/C)C(=O)O)C4O)C3=O (stereo unspecified)	n	2.8µM	2.2µM	x	50µM	n
SMILES	Epigenetic derep	RORg inh	Gal4-VP16 FLuc	ClpP mod	Sfp inh	PINK1 modulator
c1ccc(NNc2ccccc2)cc1	x	n	n	x	x	x
OC[C@@H](O)[C@H]1O[C@@H]2OC(C(Cl)(Cl)Cl)O[C@H]2[C@H]1O (stereo partly specified)	x	n	n	x	n	x
CN(N)N=Nc1nc2c([nH]1)c(=O)n(C)c(=O)n2C	n	n	n	u	18µM	n
C[C@]12CC[C@@H]3[C@@H](CCC4=CC(=O)CC[C@@H]43)[C@@H]1CC[C@@H]2OC(=O)CCc1ccccc1	n	n	n	x	u	x
COc1ccc(C(=O)OC2CCN(C)CC2)cc1	n	13µM	n	n	n	n
CN1C(=O)/C(=C\N2CCc3ccccc32)C(=O)NC1=S	n	n	n	n	35µM	n
CC[n+]1c(-c2ccccc2)c2cc(N)ccc2c2ccc(N)cc21	n	u	11µM	n	u	n
CCOc1ccc(CC2C(=O)NC(=O)N(c3ccc(CC)cc3)C2=O)cc1 (stereo unspecified)	n	n	n	n	56µM	n
CC1(C)C(C(Cl)Cl)C2(Cl)C(Cl)C(Cl)C1(Cl)C2(Cl)Cl (stereo unspecified)	n	n	n	x	n	n
CN(C)C1CSSSC1	x	u	n	x	n	x
N#CC(Cl)(Cl)Cl	x	n	n	x	x	x
Cc1cc(O)c2c(c1)C(=O)C13C(=C2O)C(=O)[C@H]2[C@@H](O)[C@@H]1[C@H]1[C@H](O)[C@@H]3C(=O)C3=C(O)c4c(O)cc(C)cc4C(=O)C312 (stereo partly specified)	x	x	x	n	x	28.2µM
CN(C)C(=O)Oc1ccc(Cl)c2cccnc12	n	n	n	x	n	n
CC1=C(O)C(=O)[C@@H]2O[C@@H]2C1=O	n	x	x	x	u	x
O=C(CN1CCOCC1)c1cccc2ccccc12	n	n	n	n	39.8µM	n
CCN1C(=O)NC(=O)/C(=C/c2cc(C)n(-c3sc(C)c(C)c3C#N)c2C)C1=O	n	n	n	n	15.8µM	n
Cn1c2ccccc2c2c(C(=O)N3CCC4(CC3)OCCO4)cn(C3CCCCC3)c(=O)c21	n	n	n	18µM	n	n
CC(C)CCCC1(C)C=Cc2c(O)c3c(c(CCC(C)C)c2O1)OC12C(CC4CC1C(C)(C)OC2(CCC(C)C(=O)O)C4O)C3=O (stereo unspecified)	n	n	n	x	n	x
CCCCCCCC(=O)Cl	x	n	n	x	x	x
CN1C(=O)C(=Cc2ccc(N3CCCCCC3)cc2)C(=O)N(C)C1=O	n	n	n	x	u	n
Cc1ccsc1-c1nc(CSCC(=O)N2CCC3(CC2)OCCO3)c(C)o1	n	n	n	31.6µM	n	n
O=C1NC(=O)N(CCc2ccc(F)cc2)C(=O)/C1=C/c1cccs1	n	n	n	n	25µM	n
CC(C)Cn1cc(C(=O)N2CCC3(CC2)OCCO3)c2c3ccccc3n(C)c2c1=O	n	n	n	16µM	n	n
C=CCN1C(=O)NC(=O)/C(=C/c2cc3c4c(c2)CCCN4CCC3)C1=O	n	n	n	x	u	n
COc1ccc(N2C(=O)CS(=O)C(c3ccccc3)C2=O)cc1 (stereo unspecified)	n[10.1 µM]	1.26µM	n[10 µM]	x	1.58µM	n
O=C(Nc1ccc2nc(SCC(=O)N3CCCc4ccccc43)sc2c1)c1ccccc1F	n	x	x	18µM	x	n
CCN(CC)c1ncnc2c1ncn2[C@@H]1O[C@H](COP(=O)(O)OP(=O)(O)C(Br)(Br)P(=O)(O)O)[C@@H](O)[C@H]1O	n	x	x	x	x	x
